# Laboratory results as given in article PMC10812921, “Transcriptional Coactivator BOB1 (OBF1, OCA-B) Modulates the Specificity of DNA Recognition by the POU-Domain Factors OCT1 and OCT2 in a Monomeric Configuration”.
# How the values were obtained:
# POU1 (OCT1 POU domain) = POU1 (OCT1 POU domain) (human, UniProt P14859 260-458); assay: EMSA-SELEX-seq; no BOB1; 20 mM Tris-HCl pH 7.6, 140 mM NaCl, 10% glycerol, 0.5 mM EDTA, 0.05% Triton X-100, 0.1 mg/mL BSA, 0.1 mg/mL poly(dI-dC), 5 mM DTT, room temperature, 20 min; high values mean tight binding; conditions: protein: recombinant; dsDNA, one strand shown
# In short: (§1)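 Binding preference is reported as the percentage of sequenced 8-mers that match a motif pattern. Tagged POU-domain proteins were made in E. coli BL21, purified under denaturing conditions and renatured. A 30 ng portion was combined with 300 ng of a PCR-amplified double-stranded random 35-nt library, with or without 28 ng coactivator protein, in 20 μL Tris–HCl pH 7.6 binding buffer for 20 min at RT. Complex bands were excised from native 6% PAGE, eluted and PCR-amplified over four rounds before Illumina sequencing.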
# POU2 (OCT2 POU domain) = target: T1, POU2 (OCT2 POU domain) (human, UniProt P09086 175-386); assay: as above; conditions: protein: recombinant; dsDNA, one strand shown
# T1 sequence: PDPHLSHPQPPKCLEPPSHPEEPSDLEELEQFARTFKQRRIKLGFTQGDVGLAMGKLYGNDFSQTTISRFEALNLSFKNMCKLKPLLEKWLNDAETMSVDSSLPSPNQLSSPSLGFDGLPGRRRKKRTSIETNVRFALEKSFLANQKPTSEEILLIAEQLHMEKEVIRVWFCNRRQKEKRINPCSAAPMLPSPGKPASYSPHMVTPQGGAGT
# In short: as §1
# [1] = target: POU1 (OCT1 POU domain);BOB1 (OBF1, OCA-B) (human;human, UniProt P14859;Q16633 260-458;1-256, |); assay: EMSA-SELEX-seq; with BOB1 (ternary complex band); 20 mM Tris-HCl pH 7.6, 140 mM NaCl, 10% glycerol, 0.5 mM EDTA, 0.05% Triton X-100, 0.1 mg/mL BSA, 0.1 mg/mL poly(dI-dC), 5 mM DTT, room temperature, 20 min; high values mean tight binding; conditions: protein: recombinant;recombinant; copies: 1;1; dsDNA, one strand shown
# In short: as §1
# [2] = target: T2, POU2 (OCT2 POU domain);BOB1 (OBF1, OCA-B) (human;human, UniProt P09086;Q16633 175-386;1-256, |); assay: as above; conditions: protein: recombinant;recombinant; copies: 1;1; dsDNA, one strand shown
# T2 sequence 1: T1 sequence
# T2 sequence 2: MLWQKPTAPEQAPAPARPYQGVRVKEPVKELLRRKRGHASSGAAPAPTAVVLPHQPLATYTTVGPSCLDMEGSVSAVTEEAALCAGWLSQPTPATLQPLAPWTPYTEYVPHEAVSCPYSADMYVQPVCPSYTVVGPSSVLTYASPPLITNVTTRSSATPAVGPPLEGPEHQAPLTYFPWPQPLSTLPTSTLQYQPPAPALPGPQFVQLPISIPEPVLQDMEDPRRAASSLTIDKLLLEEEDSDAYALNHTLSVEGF
# In short: as §1
# POU1 (OCT1 POU domain), sequence (P14859 260-458): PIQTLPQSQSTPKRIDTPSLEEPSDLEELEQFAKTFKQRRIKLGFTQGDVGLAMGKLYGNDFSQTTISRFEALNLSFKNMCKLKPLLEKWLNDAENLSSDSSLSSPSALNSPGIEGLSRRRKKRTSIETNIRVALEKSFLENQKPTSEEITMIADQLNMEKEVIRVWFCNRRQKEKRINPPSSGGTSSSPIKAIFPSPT
Sequence,binding signal (POU1 (OCT1 POU domain)),binding signal (POU2 (OCT2 POU domain)),binding signal [1],binding signal [2]
ACGGAAAG,0.0397 % of ANNNNAAN 8-mers,0.0443 % of ANNNNAAN 8-mers,0.0406 % of ANNNNAAN 8-mers,0.0371 % of ANNNNAAN 8-mers
AAGAGAAC,0.0271 % of ANNNNAAN 8-mers,0.0391 % of ANNNNAAN 8-mers,0.0285 % of ANNNNAAN 8-mers,0.0289 % of ANNNNAAN 8-mers
AGAGTAAG,0.0305 % of ANNNNAAN 8-mers,0.0466 % of ANNNNAAN 8-mers,0.039 % of ANNNNAAN 8-mers,0.0297 % of ANNNNAAN 8-mers
ACAGAAAT,0.0568 % of ANNNNAAN 8-mers,0.0633 % of ANNNNAAN 8-mers,0.0472 % of ANNNNAAN 8-mers,0.0504 % of ANNNNAAN 8-mers
AATGAAAA,0.164 % of ANNNNAAN 8-mers,0.152 % of ANNNNAAN 8-mers,0.202 % of ANNNNAAN 8-mers,0.114 % of ANNNNAAN 8-mers
ATGCTAAC,0.0671 % of ANNNNAAN 8-mers,0.0949 % of ANNNNAAN 8-mers,0.0347 % of ANNNNAAN 8-mers,0.0495 % of ANNNNAAN 8-mers
ACGTTAAA,0.0412 % of ANNNNAAN 8-mers,0.0506 % of ANNNNAAN 8-mers,0.0371 % of ANNNNAAN 8-mers,0.0421 % of ANNNNAAN 8-mers
AGCATAAG,0.105 % of ANNNNAAN 8-mers,0.129 % of ANNNNAAN 8-mers,0.0441 % of ANNNNAAN 8-mers,0.0627 % of ANNNNAAN 8-mers
ATAACAAA,0.098 % of ANNNNAAN 8-mers,0.0909 % of ANNNNAAN 8-mers,0.1 % of ANNNNAAN 8-mers,0.0883 % of ANNNNAAN 8-mers
AGTGAAAT,0.138 % of ANNNNAAN 8-mers,0.124 % of ANNNNAAN 8-mers,0.196 % of ANNNNAAN 8-mers,0.121 % of ANNNNAAN 8-mers
AAGTGAAA,0.0721 % of ANNNNAAN 8-mers,0.0587 % of ANNNNAAN 8-mers,0.0788 % of ANNNNAAN 8-mers,0.0627 % of ANNNNAAN 8-mers
ATTGTAAT,0.312 % of ANNNNAAN 8-mers,0.357 % of ANNNNAAN 8-mers,0.116 % of ANNNNAAN 8-mers,0.137 % of ANNNNAAN 8-mers
AAATGAAC,0.115 % of ANNNNAAN 8-mers,0.102 % of ANNNNAAN 8-mers,0.11 % of ANNNNAAN 8-mers,0.141 % of ANNNNAAN 8-mers
ACGGCAAG,0.0206 % of ANNNNAAN 8-mers,0.027 % of ANNNNAAN 8-mers,0.0211 % of ANNNNAAN 8-mers,0.0239 % of ANNNNAAN 8-mers
AATAAAAG,0.106 % of ANNNNAAN 8-mers,0.121 % of ANNNNAAN 8-mers,0.118 % of ANNNNAAN 8-mers,0.101 % of ANNNNAAN 8-mers
AGCTCAAG,0.0183 % of ANNNNAAN 8-mers,0.0173 % of ANNNNAAN 8-mers,0.0187 % of ANNNNAAN 8-mers,0.0206 % of ANNNNAAN 8-mers

Sequence,binding signal (POU1 (OCT1 POU domain)),binding signal (POU2 (OCT2 POU domain)),binding signal [1],binding signal [2]
AATAGAAC,0.0381 % of ANNNNAAN 8-mers,0.0541 % of ANNNNAAN 8-mers,0.0382 % of ANNNNAAN 8-mers,0.0462 % of ANNNNAAN 8-mers
AGAAAAAC,0.04 % of ANNNNAAN 8-mers,0.0368 % of ANNNNAAN 8-mers,0.0519 % of ANNNNAAN 8-mers,0.0396 % of ANNNNAAN 8-mers
AAGATAAT,0.138 % of ANNNNAAN 8-mers,0.203 % of ANNNNAAN 8-mers,0.0819 % of ANNNNAAN 8-mers,0.129 % of ANNNNAAN 8-mers
ACTCTAAC,0.013 % of ANNNNAAN 8-mers,0.015 % of ANNNNAAN 8-mers,0.0187 % of ANNNNAAN 8-mers,0.0182 % of ANNNNAAN 8-mers
ATCCCAAG,0.0172 % of ANNNNAAN 8-mers,0.0167 % of ANNNNAAN 8-mers,0.0246 % of ANNNNAAN 8-mers,0.0198 % of ANNNNAAN 8-mers
AACTAAAC,0.0225 % of ANNNNAAN 8-mers,0.0299 % of ANNNNAAN 8-mers,0.0289 % of ANNNNAAN 8-mers,0.0264 % of ANNNNAAN 8-mers
AGTTAAAA,0.0778 % of ANNNNAAN 8-mers,0.0915 % of ANNNNAAN 8-mers,0.0831 % of ANNNNAAN 8-mers,0.0537 % of ANNNNAAN 8-mers
AGCCTAAC,0.0153 % of ANNNNAAN 8-mers,0.0144 % of ANNNNAAN 8-mers,0.0109 % of ANNNNAAN 8-mers,0.0157 % of ANNNNAAN 8-mers
ATGAGAAA,0.0755 % of ANNNNAAN 8-mers,0.0765 % of ANNNNAAN 8-mers,0.0738 % of ANNNNAAN 8-mers,0.0792 % of ANNNNAAN 8-mers
AGTCAAAG,0.116 % of ANNNNAAN 8-mers,0.0748 % of ANNNNAAN 8-mers,0.187 % of ANNNNAAN 8-mers,0.0966 % of ANNNNAAN 8-mers
AAGAGAAT,0.0728 % of ANNNNAAN 8-mers,0.0806 % of ANNNNAAN 8-mers,0.0738 % of ANNNNAAN 8-mers,0.0553 % of ANNNNAAN 8-mers
AGCAGAAA,0.0374 % of ANNNNAAN 8-mers,0.0339 % of ANNNNAAN 8-mers,0.0336 % of ANNNNAAN 8-mers,0.0281 % of ANNNNAAN 8-mers
ATTGAAAC,0.0431 % of ANNNNAAN 8-mers,0.0322 % of ANNNNAAN 8-mers,0.0406 % of ANNNNAAN 8-mers,0.0396 % of ANNNNAAN 8-mers
AACCGAAG,0.0172 % of ANNNNAAN 8-mers,0.0201 % of ANNNNAAN 8-mers,0.0168 % of ANNNNAAN 8-mers,0.014 % of ANNNNAAN 8-mers
ACGTCAAA,0.0271 % of ANNNNAAN 8-mers,0.0178 % of ANNNNAAN 8-mers,0.0371 % of ANNNNAAN 8-mers,0.0173 % of ANNNNAAN 8-mers
AGTGCAAC,0.0118 % of ANNNNAAN 8-mers,0.0219 % of ANNNNAAN 8-mers,0.0113 % of ANNNNAAN 8-mers,0.0215 % of ANNNNAAN 8-mers
